# Screens as filed in PubChem BioAssay.
# Sampled rows, rich in hits. Any-hit rate of the full collection: about 1.2%.
# VCAM1 TNFa inh = reduces TNF alpha induced VCAM1 expression in HUVEC. HUVEC TNFa-induced VCAM-1 immunofluorescence, high-content imaging. inhibition, % at 2 µM. actives 0.48% (n = 95,000). AID 802;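 active = inhibition above the batch mean plus 3 SD, with images confirmed as a hit by eye, cut at about 37% in these data; inconclusive = inhibition above that limit but hit not confirmed in images; inactive = inhibition not above that limit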
# cytoskel mod = modifiers of cytoskeleton assembly; inhibition, % at 2 µM; actives 0.18% (n = 91,000); HUVEC TNFa F-actin phalloidin imaging, high content;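 active = inhibition above the batch mean plus 3 SD and confirmed as a hit by visual image inspection, cut at about 30% in these data, passing the limit was not always enough; inconclusive = above the inhibition threshold but rejected on visual inspection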
# E-sel TNF inh = TNF alpha driven E-selectin expression inhibition | actives 0.71% (n = 120,000) | HUVEC TNFa-induced E-selectin immunofluorescence, high content | inhibition, % at 2 µM;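 active = inhibition above the batch mean plus 3 SD, and confirmed as a hit on visual image review, cut at about 43% in these data; inconclusive = passes the inhibition cutoff but fails visual image review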
# HUVEC tox TNFa = toxic to HUVEC cells under TNF alpha stimulation; HUVEC TNFalpha-stimulated, Hoechst cell count, imaging; cell count reduction, % at 2 µM; actives 0.17% (n = 93,000);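 active = cell count reduction exceeding the screen mean by over 5 SD, scaled to untreated wells per plate, cut at about 78% in these data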;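 also: cells counted after 24 h of TNF alpha exposure following the 1 h pretreatment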
# Numbers stand for hits; . = inactive; ? = inconclusive; / = no result shown.
SMILES,VCAM1 TNFa inh,cytoskel mod,E-sel TNF inh,HUVEC tox TNFa
CCCCOc1ccc(-c2nnn(C(C)C(=O)OCC)n2)cc1 (stereo unspecified),.,.,66,.
O=C(CNC(=O)c1ccc(Br)o1)OCC(=O)c1cccc([N+](=O)[O-])c1,/,/,.,/
CCOC(=O)c1c(NC(C)=O)sc2c(O)cccc12,/,/,56,/
CCOc1ccc(NC(=O)COC(=O)C23CC4CC(CC(C4)C2)C3)c([N+](=O)[O-])c1,/,/,95,/
Cc1ccc(Nc2nc(-c3c(C)nc4ncccn34)cs2)cc1,.,.,.,.
CC1(C)Cc2nc3sc4c(=O)n(Cc5ccccc5)cnc4c3cc2CS1,/,/,.,/
COc1ccc([N+](=O)[O-])cc1NC(=O)C(C)Sc1nc(-c2ccccc2)cs1 (stereo unspecified),/,/,.,/
CC(C)(C)OC(=O)N1CCN(c2ccc([N+](=O)[O-])cc2)CC1,/,/,.,/
C#CC(=O)N(c1ccc(OC)cc1OC)C(C(=O)NC1CCCC1)c1cccs1 (stereo unspecified),/,/,.,/
Cc1cc(SCC(=O)c2cccs2)nc2ccccc12,/,/,75,/
COc1cc(CNCc2ccco2)ccc1OCc1ccccc1,.,46,57,.
Cc1noc(C)c1S(=O)(=O)N1CCC(C(=O)N2CCN(Cc3ccc4c(c3)OCO4)CC2)CC1,/,/,73,/
CCCn1cnc2c(sc3nc4c(cc32)CSC(C)(C)C4)c1=O,.,.,.,86
CCSc1nnc(-c2cccs2)o1,.,.,100,.
O=C(O)c1cc2nc3c(c(C(F)(F)F)n2n1)CCc1ccccc1-3,85,.,/,.
CCCCCN(C(=O)NC(=O)Nc1ccc(C)cc1)S(=O)(=O)c1ccccc1,/,/,.,/
N#C/C(=C\c1cc(Cl)ccc1O)C(=O)NC1CCCCC1,.,.,/,.
CS(=O)(=O)N(CC(=O)N1CCCCC1)c1cccc(F)c1,/,/,.,/
Cc1cccc(N/C(N)=N/c2nc(C)c(Cc3ccccc3)c(=O)[nH]2)c1,/,/,.,/
Cc1nc2ccccc2c(=O)n1/N=C/c1ccc(O)cc1,.,.,66,.
CCOC(=O)C1C(c2cccc([N+](=O)[O-])c2)C2C(=O)NN=C2CC1(C)O (stereo unspecified),/,/,.,/
COc1ccc(C2N=C(N)N=C(N)N2c2ccccc2OC)cc1OC (stereo unspecified),.,.,.,.
Cc1ccc(Nc2nc(-c3c(C)nc4ccccn34)cs2)cc1,93,.,.,.
O=[N+]([O-])/C=C/c1c(OCc2ccccc2)ccc2ccccc12,56,/,.,.
Cc1cc(C(=O)Nc2cccc3ncccc23)no1,/,.,.,/
SMILES,VCAM1 TNFa inh,cytoskel mod,E-sel TNF inh,HUVEC tox TNFa
CCOc1ccc(NC(=O)/C=C/c2ccc(OC)cc2)c([N+](=O)[O-])c1,/,/,61,/
Cc1[nH]n(-c2ccc([N+](=O)[O-])cc2)c(=O)c1N=Nc1nc2ccccc2s1,52,.,.,.
Cc1ccnc(NC(=O)C(C)n2cc([N+](=O)[O-])cn2)c1 (stereo unspecified),/,/,.,/
CCOC(=O)C(CC)n1nc(C)n2c(cc3sccc32)c1=O (stereo unspecified),/,/,46,/
COc1ccc(CCNC(=O)C(=O)N/N=C/c2cccs2)cc1OC,/,/,.,/
Cc1sc(C(=O)Nc2ccc3ccccc3c2)cc1CC(=O)O,/,/,.,/
O=C(Nc1cccc(-c2cn3ccccc3n2)c1)c1cccc(Cl)c1,.,.,57,.
CCOc1ccccc1C(=O)N1CCN(c2ccc(C(F)(F)F)cn2)CC1,/,/,.,/
Cc1c(Br)c([N+](=O)[O-])nn1CC(=O)Nc1ccc(Cc2ccncc2)cc1,/,/,.,/
N/C(Cc1cccs1)=N\OC(=O)COc1ccccc1Cl,.,.,.,.
Clc1ccc(Nc2ccc(-n3ccnc3)nn2)cc1Cl,.,.,65,.
O=C(O)c1c[nH]c2ccc(S(=O)(=O)N3CCOCC3)cc12,55,.,/,.
Cc1cccc(CS(=O)(=O)c2nnc([C@H](Cc3ccccc3)NC(=O)OC(C)(C)C)o2)c1,58,.,.,.
Cc1oc2c(CN3CCOCC3)c(O)ccc2c(=O)c1-c1ccc(Br)cc1,.,.,.,.
CN(C(=O)CSc1nnc(-c2ccncc2)n1Cc1ccccc1)C1CCS(=O)(=O)C1 (stereo unspecified),/,/,.,/
O=C(NCCCN1CCN(c2ccccc2F)CC1)Nc1ccccc1[N+](=O)[O-],/,/,.,/
Nc1c(C(=O)NC2CCCC2)c2nc3ccccc3nc2n1N,.,47,/,.
COCCNC(=O)Cn1cc(/C=N/NC(=O)c2ccc(Oc3ccc(O)cc3)cc2)c2ccccc21,/,/,.,/
O=C(NNS(=O)(=O)c1ccc(F)cc1)C1CCN(Cc2cccc(F)c2)CC1,/,/,.,/
O=C(COC(=O)CNC(=O)c1ccc(Br)o1)Nc1ccccc1OC(F)F,/,/,.,/
C#CC(=O)N(c1cc(OC)ccc1OC)C(C(=O)NC1CCCC1)c1cccs1 (stereo unspecified),.,.,58,.
O=C(C1CCN(S(=O)(=O)N2CCOCC2)CC1)N1CCN(Cc2ccc3c(c2)OCO3)CC1,.,.,.,.
Nc1ccc(C(=O)OCC(=O)NC2CC2)cc1[N+](=O)[O-],/,/,.,/
CN(CCC#N)C(=O)COC(=O)c1ccc(Cl)c(S(N)(=O)=O)c1,.,.,.,.
